HepG2 viability: counter-screen for TGF-b inhibitors: cytotoxicity in HepG2 cells. HepG2 CAGA-GFP viability, ATP luminescence, 18 h. 0.76% of 410,000 active. Potency, µM (top dose mostly 46.1 µM), actives largely listed as cytotoxic
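HepG2 CAGA-GFP cells (1000/well, DMEM with 1% FBS) received compound, then TGF-beta at 500 pg/mL final, and were incubated 18 hours at 37 degrees C. Viability was read by CellTiter-Glo luminescence. Media-only wells were set as complete cell-killing and DMSO as no toxicity.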
IL1B secr inh: blocks inflammasome-driven IL-1 beta release; 4.7% of 360,000 active; THP-1 LPS/ATP IL-1B secretion, AlphaLISA, 16 h; hits give low values; activity change, % at 57.5 µM; in the data active = activity change below about -50%; inconclusive = mostly about -30% to -49%
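Secreted IL-1B measured by AlphaLISA bead assay after 16 h compound exposure of THP-1 cells; compounds (final up to 57.5 uM) added 1 h before LPS (250 ng/mL) and ATP (1.25 mM) stimulation; lower signal means less secretion.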
TDP1 cell noCPT: qHTS for Inhibitors of human tyrosyl-DNA phosphodiesterase 1 (TDP1): qHTS in cells in absence of CPT. DT40 Tdp1-/- hTDP1 cells, no CPT, ATP luminescence, 48 h. Potency, µM (titrated, usually from 46.2 µM), most hits filed as inhibitors. 15% of 420,000 active. AID 686978, 2013; also: nearly all actives have a fitted effect of over 55% in size
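Chicken DT40 Tdp1-/- cells stably complemented with human TDP1 were seeded at 400 cells/well with DMSO in place of 20 nM camptothecin. After compound pinning, cells grew at least 48 hr at 37 °C; viability read by CellTiter-Glo luminescence.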
TDP1 block: TDP1 (human) enzyme inhibition. recombinant TDP1, AlphaScreen DNA substrate cleavage. 0.28% of 350,000 active. Q9NUW8. Potency, µM (doses to about 130 µM), usual class: inhibitors; also: nearly all actives have a fitted effect of over 40% in size
Target sequence (Q9NUW8 whole entry, looked up): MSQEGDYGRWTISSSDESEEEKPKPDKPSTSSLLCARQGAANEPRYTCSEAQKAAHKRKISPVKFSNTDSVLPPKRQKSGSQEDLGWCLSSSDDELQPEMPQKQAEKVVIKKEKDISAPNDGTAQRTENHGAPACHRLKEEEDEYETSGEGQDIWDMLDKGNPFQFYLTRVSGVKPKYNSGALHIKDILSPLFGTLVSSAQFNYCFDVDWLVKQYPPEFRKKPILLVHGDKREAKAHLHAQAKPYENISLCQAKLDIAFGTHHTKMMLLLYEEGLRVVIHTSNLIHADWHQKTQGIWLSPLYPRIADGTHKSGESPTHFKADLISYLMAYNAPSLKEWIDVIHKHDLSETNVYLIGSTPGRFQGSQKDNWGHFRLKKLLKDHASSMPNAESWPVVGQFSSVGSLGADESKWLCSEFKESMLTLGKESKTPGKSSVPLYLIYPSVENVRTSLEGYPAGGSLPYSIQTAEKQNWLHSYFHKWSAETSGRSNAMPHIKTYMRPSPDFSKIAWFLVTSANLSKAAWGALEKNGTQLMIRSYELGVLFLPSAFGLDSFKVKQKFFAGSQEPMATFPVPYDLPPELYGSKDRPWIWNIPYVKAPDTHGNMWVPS
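Compounds were preincubated with Tdp1 (1 nM final) for 15 min at room temperature before substrate (15 nM final) started a 5 min reaction; beads (10 ug/ml final) were then added for 10 min before AlphaScreen detection.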
DT40 TDP1 CPT: DT40-hTDP1 cell growth loss with CPT | chicken DT40 Tdp1-/-;hTDP1 cells + 20 nM CPT, ATP luminescence, 48 h | Potency, µM (series often up to 46.2 µM), most hits filed as inhibitors | 12% of 420,000 active | AID 686979; also: nearly all actives have a fitted effect of over 55% in size
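Chicken DT40 Tdp1-/- cells complemented with human TDP1, 400 cells/well, exposed to compounds plus 20 nM camptothecin for at least 48 h at 37 C; viability read as ATP content by CellTiter-Glo luminescence.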
TGFb SMAD3 inh: blocks TGF-b signaling; HepG2 CAGA-GFP TGF-b/SMAD3 reporter, GFP fluorescence, 18 h; TGF-beta stimulated, 500 pg/mL final; Potency, µM (titrated, usually from 46.1 µM), usual class: inhibitors; 1.2% of 410,000 active; AID 588855; also: nearly all actives have a fitted effect of over 65% in size
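HEPG2 CAGA-GFP reporter cells (1000/well, DMEM with 1% FBS) received compounds, then recombinant TGF-beta at 500 pg/mL final for 18 hours at 37 degrees C. Per-cell GFP summed per well was normalised to unstimulated and stimulated DMSO controls before curve fitting.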
Of the large screens only hits and unclear results are named; the others gave an inactive call. Only some compounds are listed: those with a hit (about 18% of all), similar ones and a draw of the others. Unless noted, calls follow the shape of the dose curve; as a rule, active = well fitted curve in the direction sought with a large enough effect; inconclusive = small, poorly fitted or top-dose-only effect, or another doubt; inactive = no such curve, though single readings can be large; an effect the other way counts as inactive or inconclusive.

c1ccn2cc(C34CC5CC(CC(C5)C3)C4)nc2c1	TDP1 cell noCPT 18µM, DT40 TDP1 CPT inconclusive
Cc1ccccc1Cn1cnc2ccccc21	TDP1 cell noCPT 21µM, DT40 TDP1 CPT 18µM
COc1ccc(-c2nn(-c3ccccc3)cc2C(=O)N/N=C/c2ccc([N+](=O)[O-])o2)cc1	TDP1 cell noCPT inconclusive, DT40 TDP1 CPT inconclusive
CC1CCCN(c2nc(NCc3ccco3)nc(N)c2[N+](=O)[O-])C1 (centres undefined)	TDP1 cell noCPT inconclusive, DT40 TDP1 CPT inconclusive
CCn1c(SCC(=O)c2ccc(O)c(O)c2)nnc1-c1ccc(C)cc1	TDP1 cell noCPT inconclusive, DT40 TDP1 CPT 23.1µM, TGFb SMAD3 inh inconclusive
CCOc1ccccc1NC(=O)CSc1nc2cc(OC)c(OC)cc2c2nc(-c3ccccc3)nn12	none (no result: IL1B secr inh)
CC(C)(C)OC(=O)N/N=C\C=C\c1ccc2c(c1)OCO2	IL1B secr inh inconclusive, TGFb SMAD3 inh inconclusive
CC(O)(COc1ccccc1)c1ccc2c(c1)CN(C/C=C/c1ccco1)CCO2 (centres undefined)	TDP1 cell noCPT inconclusive (no result: HepG2 viability, IL1B secr inh, TDP1 block, TGFb SMAD3 inh)
CCOc1ccc(Br)cc1S(=O)(=O)Nc1cccnc1	none (no result: TDP1 block)
CCOc1c(Cl)cc(CNC(C)(C)CC(C)(C)C)cc1OC	TDP1 cell noCPT 21µM, DT40 TDP1 CPT inconclusive
O=C(c1ccccc1)N(Cc1ccco1)Cc1cccs1	TDP1 cell noCPT 13µM, DT40 TDP1 CPT inconclusive (no result: IL1B secr inh)
CCCCCn1ccc(=N)cc1	TDP1 cell noCPT 5.2µM, DT40 TDP1 CPT 9.2µM
O=C1OC(CN2CCOCC2)CN1/N=C/c1ccc([N+](=O)[O-])o1 (centres undefined)	none (no result: HepG2 viability, IL1B secr inh, TDP1 block, TGFb SMAD3 inh)
O=C(c1ccccc1)N1CCN(c2ccccc2F)CC1	none
O=C1CC(=O)N(Cc2ccco2)C(=S)N1	TDP1 block 2.51µM
CCc1ccc(-c2cc(C)no2)cc1S(=O)(=O)NCc1ccc(OC)cc1	TDP1 cell noCPT 1.03µM, DT40 TDP1 CPT 0.92µM (no result: IL1B secr inh)
Cc1cc(NC(=O)CCC(=O)N(Cc2ccco2)C(C(=O)NC2CCCC2)c2ccccc2C)no1 (centres undefined)	TDP1 cell noCPT 23.1µM, DT40 TDP1 CPT 23.1µM
CCCc1sc(N/N=C/c2ccccn2)nc1-c1ccc(F)cc1	IL1B secr inh -100.1, TDP1 cell noCPT 4.61µM, DT40 TDP1 CPT 4.61µM, TGFb SMAD3 inh 11.2µM
COC(=O)[C@@H]1CCCN1C(=O)c1cc(NC(=O)C2CCC2)c2c(c1)nc(-c1ccncc1)n2C	none (no result: HepG2 viability, IL1B secr inh, TDP1 block, TGFb SMAD3 inh)
CCOC(=O)C(C)C(C)=O (centres undefined)	IL1B secr inh inconclusive, TDP1 cell noCPT 6.5µM, DT40 TDP1 CPT 6.5µM
CNC[C@@H]1Oc2ccc(NS(=O)(=O)c3ccc(OC)cc3)cc2CC(=O)N([C@H](C)CO)C[C@@H]1C	none
CCOC(=O)C1CCN(C(=O)c2cc3ccc4ccc(C)[nH]c4c3n2)CC1	TDP1 cell noCPT 20.6µM, DT40 TDP1 CPT 18.4µM, TGFb SMAD3 inh inconclusive (no result: IL1B secr inh)
CCOC(=O)CSc1nc2ccccc2c(=O)n1CCC(=O)NCCc1ccc(OC)c(OC)c1	none
Cc1cc2[nH]c(=O)c(=O)[nH]c2cc1S(=O)(=O)Nc1cccc(Cl)c1C	none (no result: TDP1 block)
O=C(c1ccc(Cl)cc1)C(Cn1cncn1)C(Sc1ccccc1)c1ccccc1 (centres undefined)	IL1B secr inh -61.1, TDP1 cell noCPT inconclusive, DT40 TDP1 CPT inconclusive, TGFb SMAD3 inh inconclusive
O=C(c1ccccc1Cl)N(Cc1ccco1)c1ccccn1	TDP1 cell noCPT inconclusive, DT40 TDP1 CPT inconclusive (no result: IL1B secr inh)
CC(Sc1nc(-c2ccccc2)cc(C(F)(F)F)n1)C(=O)N1CCCCC1 (centres undefined)	TDP1 cell noCPT inconclusive, DT40 TDP1 CPT inconclusive
CNc1nc(Oc2cccc(NC(C)=O)c2)c2sccc2n1	DT40 TDP1 CPT inconclusive (no result: TDP1 block)
COc1ccc(C[C@@H]2CN3C(=NC[C@@H]3C)N2C[C@H](C)NC(=O)c2ccc(C)c(Br)c2)cc1	TDP1 cell noCPT 15µM, DT40 TDP1 CPT 18µM
CC(=O)Nc1scc(-c2ccccc2)[n+]1-c1ccc(C)cc1	TDP1 cell noCPT 13µM, DT40 TDP1 CPT 14.6µM
COc1ccc(CN(CC2CCCO2)C(=O)c2cc3sccc3n2C)c(OC)c1 (centres undefined)	IL1B secr inh -104, TDP1 cell noCPT inconclusive
Cc1ccc(C)c(S(=O)(=O)NCCN2CCOCC2)c1	none (no result: TDP1 block)
CCCCNC(=O)C(CC)Sc1nc2ccccc2c(=O)n1CCc1ccc(OC)c(OC)c1 (centres undefined)	TDP1 cell noCPT 8.2µM, DT40 TDP1 CPT 8.2µM (no result: IL1B secr inh)
NC(=O)CSc1nc2ccccc2c(=O)n1CCc1ccccc1	TDP1 cell noCPT inconclusive (no result: TDP1 block)
CC[C@@H]1Cn2c(c3nc(-c4ccccc4)nc-3n(C)c2=O)N1	none (no result: HepG2 viability, IL1B secr inh, TDP1 cell noCPT, DT40 TDP1 CPT, TGFb SMAD3 inh)
CCOc1ccc(N2C(=O)C(Cl)=C(Nc3ccccc3O)C2=O)cc1	TDP1 cell noCPT 13µM, DT40 TDP1 CPT 21µM, TGFb SMAD3 inh inconclusive
CCOC(=O)C1(c2ccccc2)CCCNC1=O (centres undefined)	TDP1 cell noCPT inconclusive, DT40 TDP1 CPT inconclusive (no result: TDP1 block)
CCOC(=O)[C@]12CCC=C1N(Cc1cccc3ccccc13)C(=O)[C@H](CC(=O)NCc1ccc(OC)c(OC)c1)C2	IL1B secr inh inconclusive, TDP1 cell noCPT 16µM, DT40 TDP1 CPT inconclusive (no result: HepG2 viability, TDP1 block, TGFb SMAD3 inh)
OC(CNCc1ccccc1)Cn1ccc2ccccc21 (centres undefined)	IL1B secr inh -50.1
COc1cccc(CNC(=O)CCCN2C(=O)CSc3c2c(C)nn3-c2ccccc2)c1OC	TDP1 cell noCPT inconclusive, DT40 TDP1 CPT inconclusive, TGFb SMAD3 inh inconclusive (no result: IL1B secr inh)
CCS(=O)(=O)N1CC(=O)N(c2cc(C)ccc2C)C(C)(C(=O)NC2CCCCC2)C1 (centres undefined)	none (no result: IL1B secr inh)

High-throughput results (PubChem)
